These results are taken from PubChem BioAssay (Tox21).

A short description of assay [1]: qHTS assay for small molecules that induce genotoxicity in human embryonic kidney cells expressing luciferase-tagged ATAD5 (AID 651632). Further: nearly all actives have a fitted effect of over 15% in size. In outline: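 Test compounds were delivered by pin tool onto HEK293T reporter cells (2,000/well) expressing ATAD5 fused to luciferase. After 16 hr at 37C, 5% CO2, Amplite was added for 30 min at room temperature and luminescence was measured.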
For orientation: In qHTS, concentration-response curves come from the screen itself.

Assay [2] is described as follows: qHTS assay for small molecule agonists of the p53 signaling pathway - cell viability (AID 651633; calls by dose curve;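 further: p53RE-bla HCT reporter cells with a stable beta-lactamase p53 reporter; series mostly up to about 83 µM; nearly all actives have a fitted effect of over 30% in size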). An outline of the steps:
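p53RE-bla cells were treated with compound for 16 hours at 37 C. Cytotoxicity was then measured as CellTiter-Glo luminescence after 30 min at room temperature.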

The nature of assay [3]: qHTS assay for small molecules that induce genotoxicity in human embryonic kidney cells expressing luciferase-tagged ATAD5 - cell viability (AID 651634; calls by dose curve; further: nearly all actives have a fitted effect of over 25% in size). An outline of the steps:
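Quantitative high-throughput format. HEK293T cells expressing ATAD5 fused to luciferase were plated at 2,000 cells/well and treated 15.5 hr with compound versus DMSO. Viability was determined by fluorescent live-cell protease substrate, 30 min at 37C.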

The nature of assay [4]: qHTS assay for small molecule disruptors of the mitochondrial membrane potential - cell viability (AID 720634; calls by dose curve;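 further: human HepG2 liver cancer cells; series mostly up to about 83 µM; nearly all actives have a fitted effect of over 20% in size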). In outline: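 Same-well counter-screen: following the MMP dye addition, CellTiter-Glo was added to 1 hr compound-treated HepG2 cells and luminescence read after 30 min at room temperature.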
Assay [5] can be described thus: qHTS assay to test for compound auto fluorescence at 590 nm (red) in HepG2 cells (AID 720674). An outline of the steps:
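Fluorescence at 590 nm emission following 540 nm excitation was recorded from HepG2 wells one hour after compound transfer, with DMSO-only wells as vehicle and Rose Bengal sodium equivalency as the scale.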

Assay [6] is described as follows: qHTS assay to test for compound auto fluorescence at 535 nm (green) in HepG2 cells (AID 720675).
A short description of assay [7]: qHTS assay to test for compound auto fluorescence at 460 nm (blue) in HEK293 cells (AID 720678). In outline: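 Triamterene serves as the blue fluorophore standard. Compound signal at 405/460 nm is read in HEK293 wells (2,000 cells, 10% dialyzed FBS) after overnight treatment at 37C.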
The nature of assay [8]: qHTS assay to test for compound auto fluorescence at 590 nm (red) in HEK293 cells (AID 720679). In outline: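 We plated HEK293 cells in 10% dialyzed FBS medium, let them adhere for 4-5 hr, then added 23 nL compound. Overnight at 37C and 5% CO2 preceded fluorescence measurement at 540/590nm.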
Assay [9] in a line: qHTS assay for small molecule disruptors of the mitochondrial membrane potential (AID 720635). Further: potency means the concentration at half of the fitted maximal effect. An outline of the steps: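 HepG2 cells exposed to compound 1 hr at 37C, then Mito-MPS dye 30 min. Ratio read of aggregate (540/590 nm) versus monomer (490/535 nm) fluorescence.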

Inconclusive results are not listed. Calls of active or inactive are those of the source. Unless noted, the call rests on the fitted dose curve; in most records, active means well fitted curve in the direction sought with a large enough effect in the repeat runs; inconclusive means weak or mixed curves; inactive means no such curve, though single readings can be large; an effect the other way counts as inactive or inconclusive.

Regarding `CC[N+](C)(C)c1cccc(O)c1`, the Potency result in assay [1], in assay [3] and in [4] was “inactive” throughout. The outcome in assay [2], in assay [5], in assay [6], in assay [7] and in [8] was inactive.
For `FC1(F)C(F)(F)C(F)(F)C2(F)C(F)(F)C(F)(F)C(F)(F)C(F)(F)C2(F)C1(F)F` (centres undefined), the Potency entry in assay [1], in assay [3], in assay [4] and in [9] was “inactive” in each case. Moreover, the compound was called inactive in [2], in [5], in [6], in [7] and in assay [8].
Regarding `CC(C)=CCCC(C)CC(=O)O` (centres undefined), the Potency entry in assay [1], in [3], in [4] and in [9] was “inactive” throughout. Moreover, the call in assay [2], in [5], in assay [6], in [7] and in assay [8] was inactive.
With `Cc1[nH]c(=O)c(C#N)cc1-c1ccc2nccn2c1`, the Potency result in [1], in [3] and in [4] was “inactive” in each case. Moreover, the compound was classed as inactive in [2], in assay [5], in assay [6], in assay [7] and in assay [8].
On to `CS(=O)(=O)O`, for which the Potency result in [1], in [3] and in assay [4] was “inactive” each time. The outcome in assay [2], in assay [5], in assay [6], in assay [7] and in [8] was inactive.
With `Cc1c(O)cccc1O`, the Potency entry in [1], in assay [3], in assay [4] and in assay [9] was “inactive” in each case. In addition, the call in assay [2], in [5], in assay [7] and in assay [8] was inactive.
Take `CCC=O`: the Potency entry in assay [1], in assay [3] and in assay [4] was “inactive” in each case. Also, the compound was classed as inactive in [2], in assay [5], in assay [6], in assay [7] and in assay [8].
As for `O=C(O)CN(CCOCCOCCN(CC(=O)O)CC(=O)O)CC(=O)O`, the Potency result in assay [1], in [3] and in assay [4] was “inactive” throughout. Moreover, the compound was called inactive in [2], in assay [5], in assay [6], in assay [7] and in [8].
`CCCCCOC(=O)CCCCC`: the Potency result in [1], in [3] and in assay [4] was “inactive” each time. Further, the result in assay [2], in assay [5], in assay [6], in assay [7] and in assay [8] was inactive.
Take `CCN(CC)CCOCCOC(=O)C1(c2ccccc2)CCCC1`: the Potency entry in assay [1], in assay [3] and in assay [4] was “inactive” throughout. For the same compound, the compound was classed as inactive in assay [2], in [5], in assay [6], in assay [7] and in assay [8].
Consider `CCOC(C)(C)C`, for which the Potency result in [1], in assay [3] and in [4] was “inactive” throughout. Besides, the result in assay [2], in [5], in assay [6], in assay [7] and in assay [8] was inactive.
Regarding `CCOC(=O)C(=O)OCC`, the Potency result in assay [1], in assay [3], in [4] and in assay [9] was “inactive” in each case. Further, the result in assay [2], in assay [5], in assay [6], in [7] and in assay [8] was inactive.
Take `COC(=O)c1c(Cl)c(Cl)c(C(=O)OC)c(Cl)c1Cl`: the Potency entry in assay [1], in assay [3], in [4] and in assay [9] was “inactive” each time. For the same compound, the call in assay [2], in [5], in assay [7] and in assay [8] was inactive.
Consider `CCO[Si](CCC1CCC2OC2C1)(OCC)OCC` (centres undefined), for which the Potency entry in assay [1], in assay [3], in [4] and in assay [9] was “inactive” each time. Moreover, the compound was called inactive in assay [2], in assay [5], in assay [6], in assay [7] and in assay [8].
Consider `CCOC(=O)c1c(C)n(C)c2ccc(O)cc12`, for which the Potency result in assay [1], in assay [3] and in assay [4] was “inactive” each time. Besides, the compound was classed as inactive in [2], in assay [5], in assay [6], in assay [7] and in assay [8]. The Potency in [9] was 7.84 µM (active).
Consider `COC(=O)CC(C)=O`, for which the Potency entry in assay [1], in [3], in assay [4] and in assay [9] was “inactive” in each case. The compound was called inactive in assay [2], in assay [5], in assay [6], in assay [7] and in [8].
As to `N=C(N)c1ccc2cc(OC(=O)c3ccc(N=C(N)N)cc3)ccc2c1`, the Potency entry in assay [1], in assay [3] and in assay [4] was “inactive” each time. The call in [2], in assay [5], in assay [6], in assay [7] and in [8] was inactive.
With `CC(C)(O)C(=O)c1ccccc1`, the Potency result in assay [1], in [3], in assay [4] and in [9] was “inactive” each time. In addition, the outcome in [2], in assay [5], in [7] and in assay [8] was inactive.
Regarding `CC(=O)OCC(=O)[C@@]1(O)CC[C@H]2[C@@H]3CCC4=CC(=O)CC[C@]4(C)[C@H]3C(=O)C[C@@]21C`, the Potency entry in assay [1], in assay [3] and in [4] was “inactive” each time. Besides, the result in [2], in [5], in assay [6], in [7] and in assay [8] was inactive.
Consider `CC/C=C\CC/C=C/CO`, for which the Potency entry in [1], in assay [3] and in assay [4] was “inactive” in each case. Besides, the call in assay [2], in assay [5], in assay [6], in assay [7] and in [8] was inactive.
In the case of `O=C(CCCN1CCN(c2ccccn2)CC1)c1ccc(F)cc1`, the Potency entry in assay [1], in assay [3], in [4] and in assay [9] was “inactive” in each case. Further, the call in assay [2], in assay [5], in assay [6], in [7] and in assay [8] was inactive.
For `C=C(C)CS(=O)(=O)O`, the Potency entry in assay [1], in assay [3] and in assay [4] was “inactive” throughout. Moreover, the compound was called inactive in [2], in assay [5], in [6], in assay [7] and in assay [8].
As to `OCCCC1CCCCC1`, the Potency entry in assay [1], in assay [3], in assay [4] and in assay [9] was “inactive” each time. Further, the outcome in assay [2], in assay [5], in [6], in assay [7] and in assay [8] was inactive.
For the compound `CC(=O)CC(C)C`, the Potency result in assay [1], in [3], in assay [4] and in assay [9] was “inactive” each time. Besides, the call in assay [2], in assay [5], in assay [6], in [7] and in assay [8] was inactive.
For `CO/N=C(/C(=O)N[C@@H]1C(=O)N2C(C(=O)OCOC(=O)C(C)(C)C)=C(C)CS[C@H]12)c1csc(N)n1`, the Potency result in assay [1], in assay [3] and in assay [4] was “inactive” throughout. The compound was classed as inactive in assay [2], in assay [5], in [6], in [7] and in [8].
As for `N[C@@H](C(=O)N[C@@H]1C(=O)N2C(C(=O)O)=C(Cl)CS[C@H]12)c1ccccc1`, the Potency entry in [1], in assay [3] and in [4] was “inactive” in each case. Besides, the compound was classed as inactive in assay [2], in [5], in assay [6], in assay [7] and in assay [8].
In the case of `N#Cc1ccc(C2CCCc3cncn32)cc1` (centres undefined), the Potency entry in [1], in assay [3] and in [4] was “inactive” each time. Further, the compound was classed as inactive in assay [2], in assay [5], in assay [6], in [7] and in assay [8].
Consider `O=C1CCCC(=O)C1`, for which the Potency entry in assay [1], in assay [3], in [4] and in assay [9] was “inactive” each time. Moreover, the compound was classed as inactive in assay [2], in assay [5], in assay [7] and in [8].
As to `CCC(=O)OC(C)c1ccccc1` (centres undefined), the Potency entry in assay [1], in assay [3] and in [4] was “inactive” in each case. The outcome in [2], in assay [5], in [6], in assay [7] and in [8] was inactive.
Consider `CCCCC(CC)COC(=O)c1ccccc1O` (centres undefined), for which the Potency entry in assay [1], in [3] and in assay [4] was “inactive” throughout. Further, the compound was classed as inactive in assay [2], in [5], in assay [6], in assay [7] and in [8].
As to `C[N+](C)(C)CC(O)CC(=O)[O-]` (centres undefined), the Potency result in assay [1], in assay [3], in [4] and in assay [9] was “inactive” in each case. In addition, the compound was classed as inactive in [2], in [5], in [7] and in assay [8].
With `c1ccc(CC2=NCCN2)cc1`, the Potency result in [1], in [3], in assay [4] and in assay [9] was “inactive” in each case. In addition, the call in assay [2], in assay [5], in [6], in assay [7] and in [8] was inactive.
`CN1C(=O)N(C)C(O)C1O` (centres undefined): the Potency result in [1], in assay [3] and in [4] was “inactive” each time. Also, the outcome in [2], in [5], in assay [6], in [7] and in [8] was inactive.
As to `CC(C)(C)c1nnc(NS(=O)(=O)c2ccccc2)s1`, the Potency result in assay [1], in [3] and in assay [4] was “inactive” throughout. Also, the outcome in assay [2], in assay [5], in [6], in assay [7] and in assay [8] was inactive.
Take `OC1CCCCC1c1ccccc1` (centres undefined): the Potency entry in assay [1], in [3] and in assay [4] was “inactive” each time. Also, the call in assay [2], in assay [5], in assay [6], in [7] and in assay [8] was inactive.
With `N[C@H]1CN(c2c(F)cc3c(=O)c(C(=O)O)cn(C4C[C@H]4F)c3c2Cl)CC12CC2` (some centres undefined), the Potency result in assay [1], in assay [3], in assay [4] and in assay [9] was “inactive” each time. Moreover, the compound was classed as inactive in assay [2], in assay [5], in assay [6], in assay [7] and in assay [8].
